Data reported in the supplement of paper PMC10849652.
The full data set covers some 7,900 targets. This sample favours those with a hit. About 0.6% of all pairs of compound and target were hits.

Legend:
Assay in all cases: log2 fold change, soluble protein after heating vs DMSO (PISA); higher = thermal stabilisation; K562 cells, 10 uM, 30 min; active = over 0.2 and 3.5 SD of the protein, either way, in both replicates (recomputed)
bafetinib = compound: Cc1ccc(NC(=O)c2ccc(CN3CC[C@H](N(C)C)C3)c(C(F)(F)F)c2)cc1Nc1nccc(-c2cncnc2)n1 [bafetinib]
Method in brief: (§1)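 K562 cells (2×10^6 cells/mL) were treated with 10 μM compound for 30 min, and aliquots were heated for 3 min over 48°C-58°C. Pooled aliquots were extracted in PBS with 0.5% NP-40 at 4°C, and the supernatant after 21,000xg for 90 min was measured by TMTpro 16plex LC-MS/MS with channel sums equalised. Reported thermal stability, relative to control samples and from duplicates, is a log2 fold change.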

[1] = compound: Cc1cccc(CC(=O)N2CCc3c2ccc(-c2cn(C)c4ncnc(N)c24)c3F)n1
Method in brief: as §1

nilotinib = compound: Cc1cn(-c2cc(NC(=O)c3ccc(C)c(Nc4nccc(-c5cccnc5)n4)c3)cc(C(F)(F)F)c2)cn1 [nilotinib]
Method in brief: as §1

[2] = compound: Cc1nc(Nc2n[nH]c3c2CN(C(=O)N[C@H](CN(C)C)c2ccccc2)C3(C)C)c2sccc2n1
Method in brief: as §1

dasatinib = compound: Cc1nc(Nc2ncc(C(=O)Nc3c(C)cccc3Cl)s2)cc(N2CCN(CCO)CC2)n1 [dasatinib]
Method in brief: as §1

[3] = compound: Cc1ncc(-c2ccnc(Nc3ccc(S(C)(=O)=O)cc3)n2)n1C(C)C
Method in brief: as §1

[4] = compound: Cn1cc(-c2ccc3c(c2)CCN3C(=O)Cc2cccc(C(F)(F)F)c2)c2c(N)ncnc21
Method in brief: as §1

[5] = compound: Cn1cc(-c2ccc3nnc(C(F)(F)c4ccc5ncccc5c4)n3n2)cn1
Method in brief: as §1

tipifarnib = compound: Cn1cncc1[C@@](N)(c1ccc(Cl)cc1)c1ccc2c(c1)c(-c1cccc(Cl)c1)cc(=O)n2C [tipifarnib]
Method in brief: as §1

mubritinib = compound: FC(F)(F)c1ccc(/C=C/c2nc(COc3ccc(CCCCn4ccnn4)cc3)co2)cc1 [mubritinib]
Method in brief: as §1

[6] = compound: NC(=O)Nc1cc(-c2cccc(F)c2)sc1C(=O)N[C@H]1CCCNC1
Method in brief: as §1

[7] = compound: NC(=O)c1cnc(N[C@@H]2CCCC[C@@H]2N)nc1Nc1cccc(-n2nccn2)c1
Method in brief: as §1

[8] = compound: NC1(c2ccc(-c3nc4ccn5c(=O)[nH]nc5c4cc3-c3ccccc3)cc2)CCC1
Method in brief: as §1

[9] = compound: NCC(=O)Nc1ccc(-n2nc(C(F)(F)F)cc2-c2ccc3c(ccc4ccccc43)c2)cc1
Method in brief: as §1

entinostat = compound: Nc1ccccc1NC(=O)c1ccc(CNC(=O)OCc2cccnc2)cc1 [entinostat]
Method in brief: as §1

vorinostat = compound: O=C(CCCCCCC(=O)Nc1ccccc1)NO [vorinostat]
Method in brief: as §1

citarinostat = compound: O=C(CCCCCCNC(=O)c1cnc(N(c2ccccc2)c2ccccc2Cl)nc1)NO [citarinostat]
Method in brief: as §1

silmitasertib = compound: O=C(O)c1ccc2c(c1)nc(Nc1cccc(Cl)c1)c1ccncc12 [silmitasertib]
Method in brief: as §1

[10] = compound: O=C1NC(=O)C(c2cnc3ccccn23)=C1c1cn2c3c(cc(F)cc13)CN(C(=O)N1CCCCC1)CC2
Method in brief: as §1

[11] = compound: c1cc(OCCN2CCCCC2)cc(-c2n[nH]c3ccc(-c4nnc[nH]4)cc23)c1
Method in brief: as §1

Measured: log2 fold change

MRPS27 isoform 2 (UniProt Q92552)
inactive: bafetinib 0.181 | [1] 0.099 | nilotinib -0.083 | [2] 0.021 | dasatinib -0.104 | [3] -0.049 | [4] 0.022 | [5] 0.033 | tipifarnib -0.112 | mubritinib 0.119 | [6] 0.067 | [7] -0.015 | [8] -0.105 | [9] -0.007 | entinostat 0.011 | vorinostat 0.104 | citarinostat 0.08 | silmitasertib -0.04 | [10] 0.049 | [11] -0.012

PAFAH1B2 (UniProt P68402)
Sequence of UniProt P68402 (P68402 whole entry, looked up): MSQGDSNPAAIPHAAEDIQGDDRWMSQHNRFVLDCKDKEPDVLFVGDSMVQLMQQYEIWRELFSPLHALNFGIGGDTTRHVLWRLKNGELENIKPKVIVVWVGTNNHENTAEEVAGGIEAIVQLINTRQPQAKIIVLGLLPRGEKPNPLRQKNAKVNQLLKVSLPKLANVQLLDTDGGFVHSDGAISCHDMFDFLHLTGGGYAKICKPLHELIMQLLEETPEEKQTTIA
inactive: bafetinib -0.025 | [1] 0.035 | nilotinib 0.067 | [2] -0.121 | dasatinib -0.011 | [3] -0.075 | [4] 0.024 | [5] 0.003 | tipifarnib 0.188 | mubritinib 0.092 | [6] 0.015 | [7] 0.049 | [8] -0.037 | [9] -0.025 | entinostat 0.045 | vorinostat -0.088 | citarinostat 0.021 | silmitasertib 0.106 | [10] -0.048 | [11] -0.097

OGFOD1 (UniProt Q8N543)
inactive: bafetinib -0.042 | [1] -0.033 | nilotinib -0.015 | [2] 0.039 | dasatinib -0.009 | [3] -0.021 | [4] 0.01 | [5] 0.078 | tipifarnib -0.05 | mubritinib -0.04 | [6] 0.015 | [7] 0.021 | [8] -0.08 | [9] -0.056 | entinostat -0.002 | vorinostat 0.005 | citarinostat 0.012 | silmitasertib 0.02 | [10] -0.072 | [11] -0.006

OXSM (UniProt Q9NWU1)
Sequence of UniProt Q9NWU1 (Q9NWU1 whole entry, looked up): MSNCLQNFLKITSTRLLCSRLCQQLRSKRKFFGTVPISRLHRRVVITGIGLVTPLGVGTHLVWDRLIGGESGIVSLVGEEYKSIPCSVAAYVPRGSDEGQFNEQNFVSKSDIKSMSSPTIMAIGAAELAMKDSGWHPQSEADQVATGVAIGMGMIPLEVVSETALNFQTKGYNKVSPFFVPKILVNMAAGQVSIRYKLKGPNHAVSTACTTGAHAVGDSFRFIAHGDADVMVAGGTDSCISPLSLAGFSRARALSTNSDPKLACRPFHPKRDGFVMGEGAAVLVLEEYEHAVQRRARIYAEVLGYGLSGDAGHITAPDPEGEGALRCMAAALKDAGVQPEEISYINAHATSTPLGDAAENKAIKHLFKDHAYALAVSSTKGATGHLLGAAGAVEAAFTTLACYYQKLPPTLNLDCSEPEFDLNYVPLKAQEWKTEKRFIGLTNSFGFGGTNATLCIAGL
inactive: bafetinib -0.063 | [1] -0.034 | nilotinib 0.029 | [2] -0.002 | dasatinib 0.031 | [3] -0.015 | [4] 0.029 | [5] 0.021 | tipifarnib -0.009 | mubritinib 0.023 | [6] 0.016 | [7] 0.068 | [8] -0.026 | [9] 0.049 | entinostat -0.019 | vorinostat -0.028 | citarinostat 0.037 | silmitasertib -0.04 | [10] -0.011 | [11] -0.015

NT5DC1 (UniProt Q5TFE4)
Sequence of UniProt Q5TFE4 (Q5TFE4 whole entry, looked up): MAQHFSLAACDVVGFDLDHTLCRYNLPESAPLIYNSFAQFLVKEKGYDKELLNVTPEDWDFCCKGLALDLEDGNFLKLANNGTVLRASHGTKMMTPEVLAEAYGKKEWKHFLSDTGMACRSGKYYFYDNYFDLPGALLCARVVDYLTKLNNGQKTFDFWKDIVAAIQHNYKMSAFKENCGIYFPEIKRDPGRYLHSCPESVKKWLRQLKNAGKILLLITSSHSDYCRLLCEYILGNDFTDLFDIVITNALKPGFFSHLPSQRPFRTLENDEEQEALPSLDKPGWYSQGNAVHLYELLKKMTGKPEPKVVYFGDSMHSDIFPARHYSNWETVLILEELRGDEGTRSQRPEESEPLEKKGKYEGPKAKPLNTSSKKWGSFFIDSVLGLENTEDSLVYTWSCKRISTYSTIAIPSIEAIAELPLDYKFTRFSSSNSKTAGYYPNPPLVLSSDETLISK
active: [11] 0.236
inactive: bafetinib 0.043 | [1] 0.004 | nilotinib 0.099 | [2] 0.069 | dasatinib 0.033 | [3] -0.016 | [4] 0.045 | [5] 0.069 | tipifarnib -0.043 | mubritinib 0.001 | [6] -0.057 | [7] -0.052 | [8] -0.003 | [9] -0.012 | entinostat -0.037 | vorinostat -0.013 | citarinostat 0.003 | silmitasertib 0.025 | [10] -0.038

NIBAN1 (UniProt Q9BZQ8)
Sequence of UniProt Q9BZQ8 (Q9BZQ8 whole entry, looked up): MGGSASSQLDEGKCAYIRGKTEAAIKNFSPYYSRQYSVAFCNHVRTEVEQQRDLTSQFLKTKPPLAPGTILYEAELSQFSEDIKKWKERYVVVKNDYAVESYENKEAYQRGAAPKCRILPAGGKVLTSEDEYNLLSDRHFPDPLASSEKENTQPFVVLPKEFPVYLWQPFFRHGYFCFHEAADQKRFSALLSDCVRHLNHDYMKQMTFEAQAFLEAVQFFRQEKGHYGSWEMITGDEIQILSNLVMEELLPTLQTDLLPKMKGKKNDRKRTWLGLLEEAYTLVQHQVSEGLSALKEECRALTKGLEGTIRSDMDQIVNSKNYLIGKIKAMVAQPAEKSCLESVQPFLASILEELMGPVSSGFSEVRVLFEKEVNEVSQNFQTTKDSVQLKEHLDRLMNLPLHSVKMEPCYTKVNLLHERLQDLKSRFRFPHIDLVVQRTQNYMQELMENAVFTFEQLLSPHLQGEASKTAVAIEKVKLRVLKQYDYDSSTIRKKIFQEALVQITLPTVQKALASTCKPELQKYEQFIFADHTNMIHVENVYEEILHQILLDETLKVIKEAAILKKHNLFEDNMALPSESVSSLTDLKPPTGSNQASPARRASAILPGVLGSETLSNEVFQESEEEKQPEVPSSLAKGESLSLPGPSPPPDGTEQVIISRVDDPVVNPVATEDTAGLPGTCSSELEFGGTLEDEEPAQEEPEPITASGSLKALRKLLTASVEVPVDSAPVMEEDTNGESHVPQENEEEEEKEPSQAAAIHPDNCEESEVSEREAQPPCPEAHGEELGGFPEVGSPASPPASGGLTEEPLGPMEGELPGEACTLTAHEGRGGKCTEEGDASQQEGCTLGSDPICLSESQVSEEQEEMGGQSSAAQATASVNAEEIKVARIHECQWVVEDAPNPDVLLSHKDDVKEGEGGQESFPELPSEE
active: [2] -0.383
inactive: bafetinib -0.013 | [1] 0.121 | nilotinib -0.041 | dasatinib -0.14 | [3] -0.057 | [4] 0.001 | [5] -0.035 | tipifarnib -0.04 | mubritinib 0.013 | [6] -0.118 | [7] -0.036 | [8] -0.169 | [9] -0.036 | entinostat 0.073 | vorinostat 0.106 | citarinostat 0.123 | silmitasertib 0.029 | [10] -0.069 | [11] -0.106

NOP53 (UniProt Q9NZM5)
inactive: bafetinib 0.189 | [1] 0.059 | nilotinib 0.039 | [2] 0.217 | dasatinib 0.147 | [3] 0.027 | [4] -0.339 | [5] -0.178 | tipifarnib 0.161 | mubritinib -0.202 | [6] 0.054 | [7] 0.201 | [8] 0.353 | [9] 0.258 | entinostat -0.141 | vorinostat -0.051 | citarinostat -0.063 | silmitasertib 0.256 | [10] 0.285 | [11] -0.152

NSUN2 (UniProt Q08J23)
Sequence of UniProt Q08J23 (Q08J23 whole entry, looked up): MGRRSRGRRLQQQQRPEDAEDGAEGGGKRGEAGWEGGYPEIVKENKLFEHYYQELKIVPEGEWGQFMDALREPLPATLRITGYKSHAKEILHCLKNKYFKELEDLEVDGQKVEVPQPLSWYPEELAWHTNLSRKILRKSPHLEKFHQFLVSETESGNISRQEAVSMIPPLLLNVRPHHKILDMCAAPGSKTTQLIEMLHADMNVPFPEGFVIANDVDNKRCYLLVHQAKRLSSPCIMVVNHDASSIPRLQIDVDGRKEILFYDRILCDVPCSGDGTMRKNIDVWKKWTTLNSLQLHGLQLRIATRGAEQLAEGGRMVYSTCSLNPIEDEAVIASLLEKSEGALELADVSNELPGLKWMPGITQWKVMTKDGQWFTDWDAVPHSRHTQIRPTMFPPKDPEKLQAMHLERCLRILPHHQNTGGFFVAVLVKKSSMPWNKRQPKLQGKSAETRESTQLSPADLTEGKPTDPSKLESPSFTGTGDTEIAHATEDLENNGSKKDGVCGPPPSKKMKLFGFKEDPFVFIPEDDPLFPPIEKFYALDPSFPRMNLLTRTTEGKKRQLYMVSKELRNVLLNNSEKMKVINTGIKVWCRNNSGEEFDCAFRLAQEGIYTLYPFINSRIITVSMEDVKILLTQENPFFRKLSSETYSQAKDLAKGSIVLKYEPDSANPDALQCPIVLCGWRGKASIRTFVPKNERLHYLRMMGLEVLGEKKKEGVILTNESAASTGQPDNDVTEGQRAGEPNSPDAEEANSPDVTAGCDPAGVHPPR
inactive: bafetinib -0.059 | [1] 0.056 | nilotinib -0.038 | [2] -0.271 | dasatinib -0.146 | [3] -0.222 | [4] -0.034 | [5] -0.053 | tipifarnib -0.033 | mubritinib -0.045 | [6] 0.029 | [7] -0.246 | [8] -0.106 | [9] -0.027 | entinostat 0.01 | vorinostat 0.137 | citarinostat 0.013 | silmitasertib 0.046 | [10] -0.026 | [11] -0.075

OSTC (UniProt Q9NRP0)
Sequence of UniProt Q9NRP0 (Q9NRP0 whole entry, looked up): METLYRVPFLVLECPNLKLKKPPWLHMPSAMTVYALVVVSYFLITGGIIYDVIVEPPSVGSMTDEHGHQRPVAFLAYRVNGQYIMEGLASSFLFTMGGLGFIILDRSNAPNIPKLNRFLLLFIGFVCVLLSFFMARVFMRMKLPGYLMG
inactive: bafetinib -0.137 | [1] 0.027 | nilotinib -0.047 | [2] -0.013 | dasatinib -0.059 | [3] -0.029 | [4] 0.057 | [5] 0.069 | tipifarnib -0.013 | mubritinib 0.044 | [6] -0.062 | [7] 0.028 | [8] -0.107 | [9] -0.134 | entinostat 0.039 | vorinostat -0.001 | citarinostat 0.074 | silmitasertib -0.011 | [10] 0.05 | [11] -0.067

NARS2 (UniProt Q96I59)
Sequence of UniProt Q96I59 (Q96I59 whole entry, looked up): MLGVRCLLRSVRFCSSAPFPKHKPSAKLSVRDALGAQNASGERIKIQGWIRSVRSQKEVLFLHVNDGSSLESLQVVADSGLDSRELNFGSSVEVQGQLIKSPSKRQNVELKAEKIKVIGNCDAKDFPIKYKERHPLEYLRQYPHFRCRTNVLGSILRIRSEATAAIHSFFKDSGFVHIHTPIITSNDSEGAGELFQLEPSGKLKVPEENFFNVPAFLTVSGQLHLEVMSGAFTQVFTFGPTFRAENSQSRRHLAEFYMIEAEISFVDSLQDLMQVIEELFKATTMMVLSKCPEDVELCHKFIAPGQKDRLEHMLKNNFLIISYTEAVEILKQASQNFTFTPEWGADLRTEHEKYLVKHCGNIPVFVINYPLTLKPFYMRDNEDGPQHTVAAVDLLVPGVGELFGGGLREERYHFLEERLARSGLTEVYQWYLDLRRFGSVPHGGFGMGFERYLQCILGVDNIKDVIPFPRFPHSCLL
inactive: bafetinib -0.108 | [1] 0.034 | nilotinib -0.063 | [2] 0.069 | dasatinib -0.05 | [3] 0.005 | [4] 0.084 | [5] 0.047 | tipifarnib -0.004 | mubritinib -0.009 | [6] -0.05 | [7] 0.057 | [8] -0.142 | [9] -0.02 | entinostat 0.012 | vorinostat 0 | citarinostat 0.043 | silmitasertib -0.04 | [10] -0.064 | [11] -0.026

NUP160 (UniProt Q12769)
Sequence of UniProt Q12769 (Q12769 whole entry, looked up): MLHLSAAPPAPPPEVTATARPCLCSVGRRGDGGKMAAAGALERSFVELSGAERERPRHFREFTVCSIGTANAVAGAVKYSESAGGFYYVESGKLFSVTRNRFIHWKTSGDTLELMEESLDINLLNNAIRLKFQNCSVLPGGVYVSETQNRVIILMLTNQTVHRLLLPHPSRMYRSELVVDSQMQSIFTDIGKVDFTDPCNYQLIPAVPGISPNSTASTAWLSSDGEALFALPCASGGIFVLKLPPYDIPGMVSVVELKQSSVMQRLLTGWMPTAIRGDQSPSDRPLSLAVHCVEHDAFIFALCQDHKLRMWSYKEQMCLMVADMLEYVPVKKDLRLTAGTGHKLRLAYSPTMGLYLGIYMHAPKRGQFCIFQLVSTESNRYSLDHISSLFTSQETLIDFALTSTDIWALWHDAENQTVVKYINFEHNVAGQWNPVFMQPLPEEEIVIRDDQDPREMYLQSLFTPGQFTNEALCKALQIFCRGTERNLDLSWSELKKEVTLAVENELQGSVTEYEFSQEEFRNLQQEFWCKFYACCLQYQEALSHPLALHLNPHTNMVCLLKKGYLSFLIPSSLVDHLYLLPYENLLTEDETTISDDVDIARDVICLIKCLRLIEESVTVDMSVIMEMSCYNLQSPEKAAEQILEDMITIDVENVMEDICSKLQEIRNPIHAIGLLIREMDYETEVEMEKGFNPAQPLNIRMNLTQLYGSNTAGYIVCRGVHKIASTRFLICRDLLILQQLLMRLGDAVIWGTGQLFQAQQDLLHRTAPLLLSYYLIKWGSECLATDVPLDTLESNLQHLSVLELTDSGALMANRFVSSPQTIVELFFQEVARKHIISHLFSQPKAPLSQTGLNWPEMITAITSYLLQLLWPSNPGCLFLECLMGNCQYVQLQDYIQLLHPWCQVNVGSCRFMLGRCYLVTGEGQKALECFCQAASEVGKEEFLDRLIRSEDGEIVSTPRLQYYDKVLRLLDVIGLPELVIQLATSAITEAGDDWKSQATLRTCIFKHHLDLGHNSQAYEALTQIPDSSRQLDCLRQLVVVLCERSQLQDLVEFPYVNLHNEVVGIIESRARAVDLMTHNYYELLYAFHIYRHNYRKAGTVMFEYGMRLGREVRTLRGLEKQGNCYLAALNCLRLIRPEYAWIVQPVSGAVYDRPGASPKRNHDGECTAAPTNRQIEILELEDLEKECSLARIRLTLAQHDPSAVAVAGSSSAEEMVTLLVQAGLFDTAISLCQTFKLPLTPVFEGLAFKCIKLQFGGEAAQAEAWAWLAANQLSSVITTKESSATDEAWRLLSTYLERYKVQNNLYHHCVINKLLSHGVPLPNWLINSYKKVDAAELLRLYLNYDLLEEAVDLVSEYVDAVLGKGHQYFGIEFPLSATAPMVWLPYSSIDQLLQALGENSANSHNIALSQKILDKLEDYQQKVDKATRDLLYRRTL
inactive: bafetinib -0.127 | [1] 0.043 | nilotinib -0.078 | [2] -0.136 | dasatinib -0.045 | [3] -0.06 | [4] -0.025 | [5] -0.034 | tipifarnib -0.042 | mubritinib -0.042 | [6] 0.031 | [7] -0.058 | [8] -0.066 | [9] -0.062 | entinostat 0.008 | vorinostat 0.05 | citarinostat 0.018 | silmitasertib 0.075 | [10] 0.021 | [11] -0.09

OSBP (UniProt P22059)
active: [2] -0.257
inactive: bafetinib -0.017 | [1] 0.005 | nilotinib 0.123 | dasatinib -0.08 | [3] -0.067 | [4] -0.024 | [5] -0.024 | tipifarnib -0.085 | mubritinib 0.012 | [6] -0.007 | [7] 0.019 | [8] -0.17 | [9] -0.036 | entinostat 0.024 | vorinostat 0.013 | citarinostat 0.03 | silmitasertib 0.014 | [10] -0.131 | [11] -0.066

NEU1 (UniProt Q99519)
inactive: bafetinib -0.212 | [1] 0.171 | nilotinib -0.051 | [2] -0.009 | dasatinib 0.019 | [3] -0.147 | [4] -0.04 | [5] 0.01 | tipifarnib 0.072 | mubritinib -0.031 | [6] -0.081 | [7] -0.088 | [8] -0.114 | [9] -0.057 | entinostat 0.003 | vorinostat 0.159 | citarinostat 0.087 | silmitasertib 0.04 | [10] -0.066 | [11] -0.063
